Drawing on PubChem BioAssay AID463173 (ICCB-Longwood Screening Facility, Harvard Medical School, 2010), this text covers survival for 90 molecules.

The campaign covered roughly 52,000 compounds. About 4,300 (8.3%) were called active. Shown is part of a subset that was picked to be rich in actives. Values without a mark were called inactive. Cut-off read from the data, not from the text of the source: active = survival mostly below about 52% (no sharp cut-off); inactive = mostly above about 56%.

The subject of the experiment is DeltatarO mutant. In words: S. aureus survival, RN4220 and DeltatarO strains – OD600, teichoic acid synthesis inhibitors, primary screen (AID 463173). The conditions noted are these: S. aureus RN4220 wild type/DeltatarO growth, OD600, 18 h, stronger effect = lower value, screened at 18.75 µg/mL (by protocol).
On to `COc1ccc(C2=C(Nc3ccc(C)c(C)c3)c3ccccc3C2=O)cc1`, for which the survival was 93%.

On to `Cc1ccc(-n2nc3c(=O)n(CCCC(=O)NC(C)c4ccccc4)nc(C)c3c2C)cc1` (stereo not given), for which the survival is 67%.

Turning to `CCCCn1c(=O)c2oc3ccccc3c2n(Cc2ccccc2C)c1=O`, the survival is 55%.

`CC(C)c1ccc(NS(=O)(=O)c2ccc3[nH]cc(C(=O)N4CCCC4)c(=O)c3c2)cc1`: the survival was 76%.

As to `Cc1ccc(CN2C(=O)C(O)(CC(=O)c3ccc(C)cc3)c3ccccc32)cc1` (stereo not given), the survival was 65%.

Take `Cc1cccc(C)c1NC(=O)CCC(=O)O`: the survival was 76%.

For `CCn1c(=O)cc(OCC(=O)N(C)c2ccc(OC)cc2)c2ccccc21`, the survival was 72%.

In the case of `Cc1ccc(S(=O)Cc2ccc(C(=O)NC3CCCCCC3)o2)cc1` (stereo not given), the survival was 121%.

In the case of `CCOC(=O)c1ccc(N2C(=O)c3[nH]nc(-c4ccc(OC)cc4)c3C2c2cccc(O)c2)cc1` (stereo not given), the survival is 57%.

Turning to `Cc1ccc(-c2nnc(Nc3cccc(O)c3)c3ccccc23)cc1S(=O)(=O)N1CCOCC1`, the survival was 78%.

`CCn1c(SCC(=O)c2ccc([N+](=O)[O-])cc2)nnc1-c1ccc(Cl)cc1`: the survival is 70%.

`Cc1cc2oc3c(c(=O)c2cc1C)C1(C(=O)N(C)c2ccccc21)N(CCO)C3=O` (stereo not given): the survival is 55%.

In the case of `CCc1nc(-c2cc(S(=O)(=O)N3CCN(c4ccccc4)CC3)ccc2OC)no1`, the survival is 51%.

`COc1ccc(-c2cc(C(F)(F)F)nc(SCCC(=O)Nc3ccc(NC(C)=O)cc3)n2)cc1`: the survival is 61%.

Regarding `CN(C(=O)c1ccc2c(c1)N(Cc1cccc(Cl)c1)C(=O)c1ccccc1S2=O)C1CCCCC1` (stereo not given), the survival is 101%.

Consider `COc1ccc(C(=O)Nc2nc3nc(C)c(Cl)c(=O)n3[nH]2)cc1`, for which the survival is 100%.

`O=C(Nc1ccccc1F)c1nc(S(=O)(=O)Cc2ccccc2F)ncc1Cl`: the survival is -4% (active).

As for `CCOC(=O)c1cccc(NC(=O)Cn2cnc3nc4c(cc3c2=O)CCCC4)c1`, the survival was 94%.

For the molecule `COc1ccccc1CNC(=O)c1cccn1-c1nnc(N2CCCC2)s1`, the survival is 92%.

Consider `COc1ccc(C)cc1NC(=O)Cc1ccc(NC(=O)N2CCCCc3ccccc32)cc1`, for which the survival was 67%.

For the molecule `O=C(CC1SC(=NC2CCCCC2)NC1=O)Nc1ccccc1` (stereo not given), the survival was 89%.

As to `CCc1ccc(NC(=O)CN2C(=O)C3(SCC(=O)N3c3ccccc3)c3ccccc32)cc1` (stereo not given), the survival is 129%.

Turning to `CC1CCN(S(=O)(=O)c2ccc3c(ccn3CCC(=O)NCc3ccccc3F)c2)CC1`, the survival was -5% (active).

In the case of `Cc1cccc(N2CCN(C(=O)c3nn(C)c4c3CS(=O)(=O)c3ccccc3-4)CC2C)c1` (stereo not given), the survival is 71%.

For `COc1ccc(OC)c(NC(=O)c2ccc(-c3nc(COc4ccccc4)c(C)o3)cc2)c1`, the survival was 62%.

With `CN(c1ccccc1)S(=O)(=O)c1nnc(NC(=O)c2cccs2)s1`, the survival is 43%.

As to `COc1ccc(Br)cc1CNC(=O)CN1C(=O)CCCc2ccccc21`, the survival was 80%.

Regarding `Cc1ccccc1CN1C(=O)c2ccccc2Sc2ccc(C(=O)NC3CCCCC3)cc21`, the survival was 71%.

As to `COc1ccc(-c2c3c(=O)n(C)c(=O)n(C)c3c3n2-c2ccccc2NC3c2ccc(O)cc2O)cc1` (stereo not given), the survival was 0% (active).

In the case of `CCN(CC)C(=O)Cn1c(=O)n(Cc2ccc(C(=O)NCCc3ccc(OC)c(OC)c3)cc2)c(=O)c2ccccc21`, the survival was 104%.

With `Cc1ccc2nc(NC(=O)c3cc(=O)c4cc(Cl)ccc4o3)sc2c1`, the survival is 47%.

Consider `CCOC(=O)c1ccc2c(c1)N(C(CC)C(=O)Nc1ccccc1OC)C(=O)c1ccccc1S2` (stereo not given), for which the survival was 101%.

Regarding `O=C(O)CNCc1nc2ccccc2[nH]1`, the survival is 95%.

Regarding `COc1ccc(S(=O)(=O)c2cc3cc(OC)ccc3oc2=O)cc1`, the survival was 99%.

With `CCCCCCNC(=O)CCc1c(C)nc2nc(-c3cc(OC)cc(OC)c3)nn2c1C`, the survival is 57%.

Regarding `CN(C)c1ccc(C(CNS(=O)(=O)c2ccc(Cl)cc2)N2CCCC2)cc1` (stereo not given), the survival is 0% (active).

Consider `CCc1nnc(SCc2cccc(Cl)c2)c2cc3sccc3n12`, for which the survival is -2% (active).

For `CCCC1CC(C)(/C(C)=N\NC(N)=S)OC1=O` (stereo not given), the survival was 98%.

`O=C(NCc1ccccc1Cl)c1cc2c(s1)-c1ccccc1SC2`: the survival was 65%.

Consider `Cc1ccc2c(=O)cc(C(=O)Nc3c(C(=O)c4ccccc4)oc4ccccc34)oc2c1C`, for which the survival is 82%.

Consider `CCCc1cc(=O)n2[nH]c(NCc3c(F)cccc3Cl)nc2n1`, for which the survival was 86%.

As for `Cc1c(NC(=O)c2sc3ccccc3c2Cl)cccc1-c1nc2ccccc2o1`, the survival is 53%.

For `COc1ccc(OCC(=O)Nc2ccc(-c3nc4cc(C)cc(C)c4o3)cc2)cc1`, the survival is 75%.

Regarding `C=Cc1ccc(CN2C(=O)N(c3cccc(Cl)c3)S(=O)(=O)c3ccccc32)cc1`, the survival is 64%.

For `CCNc1nc(Cl)nc(NC2CCCCC2)n1`, the survival is 90%.

As to `COc1cccc(CN2C(=O)N(c3ccc(C)cc3)C(=O)C2CC(=O)Nc2cc(OC)cc(OC)c2)c1` (stereo not given), the survival was 144%.

For `Cc1ccc(-n2nc(C)c3c(C(F)(F)F)cc(-c4cccnc4)nc32)cc1C`, the survival was 42%.

For the molecule `CCc1ccc(NS(=O)(=O)c2ccc3[nH]cc(C(=O)NC4CCCC4)c(=O)c3c2)cc1`, the survival is 8% (active).

`CCOC(=O)c1cnc2ccc(OCC)cc2c1Nc1cc(Cl)c(OC)cc1OC`: the survival is 51% (active).

With `CCc1nonc1NC(=O)c1oc2cc(C)c(C)cc2c1C`, the survival is 102%.

Take `CN(C)S(=O)(=O)c1ccc(C(=O)NCCSc2c(-c3ccccc3)[nH]c3ccccc23)cc1`: the survival is 68%.

Turning to `COc1ccc(N(CC(=O)NCCc2ccc(C)cc2)S(=O)(=O)c2c(C)nn(C)c2C)cc1`, the survival is 71%.

`CC(C)NC(=O)c1ccc2c(c1)nnn2C`: the survival is 78%.

In the case of `CC1=Nc2cc(C(=O)NC3CCC(C)CC3)ccc2Sc2c(C)ccc(C)c21` (stereo not given), the survival is 73%.

As to `COc1ccc(-c2cn3c(n2)sc2cc(C(=O)NCCc4ccc(OC)cc4OC)ccc23)cc1`, the survival is 65%.

Turning to `Cc1cccc(CCNC(=O)c2sc3nc4n(c(=O)c3c2C)CCCC4)c1`, the survival is 85%.

In the case of `COc1ccccc1C(=O)NCCn1cc(SCC(=O)Nc2ccccc2F)c2ccccc21`, the survival was 55%.

On to `CN(C)c1ccc(CNC(=O)C2COc3ccccc3C2)cc1` (stereo not given), for which the survival was 32% (active).

With `Cc1ccc2nc(-c3cc(NC(=O)COc4ccc(C)c(C)c4)ccc3Cl)oc2c1`, the survival is 30% (active).

On to `CC(C)c1ccc(C2=CC(c3cccc(Cl)c3)n3c(nc4ccccc43)N2)cc1` (stereo not given), for which the survival is 76%.

Take `Cc1ccc(-n2c(=O)c3c4c(sc3n(CC(=O)C(C)(C)C)c2=O)CCCCC4)cc1C`: the survival was 89%.

`O=C(NCCc1ccccc1)c1ccc2nc(CCc3ccccc3)oc2c1`: the survival is 32% (active).

Regarding `CCOC(=O)c1[nH]c2ccccc2c1NC(=O)c1ccccc1F`, the survival was 53%.

Turning to `CCc1ccc(NC(=O)Cn2c(=O)n(-c3ccccc3C)c(=O)c3c2c2cc(OC)ccc2n3C)cc1`, the survival was 67%.

Regarding `CCc1ccc(NCc2cccn2-c2nnc(N3CCCCCC3)s2)cc1`, the survival is -6% (active).

Consider `Cc1ccc(CNC(=O)c2ccc(CSCc3c(F)cccc3Cl)o2)cc1`, for which the survival is 90%.

Consider `Cc1cccc(NC(=O)c2ccc(F)c(S(=O)(=O)N3CCN(c4ccc(F)cc4)CC3)c2)c1`, for which the survival is -1% (active).

Turning to `CCOc1ccc(C(=O)Nc2c(C)nc(Nc3ccccc3)nc2Nc2ccccc2)cc1OCC`, the survival is 49% (active).

`COc1ccc(CNC(=O)CCC2N=C3c4ccccc4N=C(SCc4ccc(F)cc4)N3C2=O)cc1` (stereo not given): the survival was 83%.

With `CCS(=O)(=O)NCCc1sc2nc(-c3ccc(OC)cc3)nn2c1C`, the survival is 72%.

As for `O=C(CSc1nc2c(c(=O)[nH]1)CN(Cc1ccc3c(c1)OCO3)CC2)Nc1cccc(Cl)c1`, the survival is 76%.

Turning to `O=C(NCCc1ccc(Cl)cc1)C(=O)NCC(c1ccc2c(c1)OCO2)N1CCOCC1` (stereo not given), the survival was 117%.

With `CCOC(=O)CNC(=O)CC(c1cc(OC)c(OC)c(OC)c1)N1Cc2ccccc2C1=O` (stereo not given), the survival is 47% (active).

`Cc1ccc(-c2nnc(Nc3ccc(S(N)(=O)=O)cc3)c3ccccc23)cc1S(=O)(=O)N1CCCCC1`: the survival is 103%.

As for `COc1ccc2[nH]c(C)c(CCNS(=O)(=O)c3cc(F)ccc3OC)c2c1`, the survival was 57%.

`Cc1ccccc1Cn1c(C)c(CNCc2ccccc2)c(C(=O)O)c1C`: the survival is 84%.

On to `CCc1nn(CC(=O)NCCCc2ccccc2)c(=O)c2cc3ccccc3n12`, for which the survival is 90%.

In the case of `CCOc1ccc(Nc2c(S(=O)(=O)c3ccc(C)cc3)cnc3cc(OC)c(OC)cc23)cc1`, the survival was 70%.

Consider `COc1ccc(Cl)cc1-n1nnc(-c2nsc(NC(=O)c3ccccc3Cl)n2)c1C`, for which the survival is 23% (active).

Take `N#CC1=C(N)C(C#N)(C#N)C(c2ccccc2)C2CCCC=C12` (stereo not given): the survival is 97%.

Take `CCCn1c2ccccc2c2cnn(CC(=O)NCC3CCN(Cc4ccc(F)cc4)CC3)c(=O)c21`: the survival is 68%.

Regarding `CCCN1C(=O)c2ccccc2NC1c1cc(OC)c(OC)c(OC)c1` (stereo not given), the survival was 96%.

As to `COc1ccccc1CNS(=O)(=O)c1cc(-c2cc(C)no2)ccc1C`, the survival is 102%.

Consider `Cc1ccc(C)c(OCCn2c(C3CC(=O)N(Cc4ccc(F)cc4)C3)nc3ccccc32)c1` (stereo not given), for which the survival was 0% (active).

With `Nc1cc(=O)nc(SCC(=O)Nc2ccc(F)cc2)n1-c1cccc(Cl)c1`, the survival was 145%.

Turning to `O=C(Oc1cccc(-n2cnnn2)c1)C1CCCCC1`, the survival is 94%.

In the case of `O=C(Nc1cccc(Cl)c1)c1cc(S(=O)(=O)N2CCCc3ccccc32)ccc1F`, the survival is 108%.

For the molecule `COc1ccccc1NC(=O)Cn1nc(-c2ccc(C)cc2)c2c(c1=O)CCCC2`, the survival is 42%.

On to `COc1ccc2c(c1)CCc1c(C(=O)Nc3ccccc3C(F)(F)F)noc1-2`, for which the survival was 143%.

Consider `COc1ccc(Nc2nnc(-c3cc4c(ccc5ccccc54)oc3=O)s2)cc1`, for which the survival was 82%.
